Bioassay records as filed in PubChem.
WRN helicase inh: inhibitors of human WRN helicase; Q14191; WRN helicase unwinding, fluorescent forked duplex, kinetic; Potency, µM (doses to about 114 µM), for the others: at the highest dose activity change, negative = inhibition, most hits filed as inhibitors; 360,000 tested, 0.46% active; AID 651768; further: potency means the concentration at half of the fitted maximal effect; nearly all actives have a fitted effect of over 55% in size
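Kinetic red-fluorescence monitoring (525/598 nm) tracks WRN helicase activity after 100 nM fluorophore-quencher forked duplex and 2 mM ATP are added to 20 nM enzyme pretreated 15 min at room temperature with compound.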
Tb PGK inh: blocks T. brucei phosphoglycerate kinase; P07378; PGK/GAPDH coupled, Kinase-Glo luminescence, 60 min; Potency, µM (top dose mostly 57.5 µM), without a hit: at the top dose activity change, negative = inhibition, usual class: inhibitors; 380,000 tested, 0.043% active; further: potency means the concentration at half of the fitted maximal effect; nearly all actives have a fitted effect of over 60% in size
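Recombinant glycosomal PGK reaction used 1,3-bisphosphoglycerate generated in-well by GAPDH (100nM final) in 100mM TEA pH 7.6, 5mM MgCl2, 0.01% Tween-20. After 60 minutes at room temperature, ATP was read by Kinase-Glo Plus luminescence end-point.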
TDP1 inh: inhibitors of human tyrosyl-DNA phosphodiesterase TDP1; Potency, µM (doses to about 130 µM), for inactives: at the top dose activity change, negative = inhibition, most hits filed as inhibitors; recombinant TDP1, AlphaScreen DNA substrate cleavage; 350,000 tested, 0.28% active; further: potency means the concentration at half of the fitted maximal effect; nearly all actives have a fitted effect of over 40% in size
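Signal: AlphaScreen proximity between streptavidin donor and anti-FITC acceptor beads on intact substrate. Reaction: Tdp1 1 nM, substrate 15 nM final, 5 min RT after 15 min compound preincubation.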
Tb PFK inh: T. brucei PFK enzyme inhibition; T. brucei PFK, ADP-Glo luminescence; Potency, µM (series often up to 57.5 µM), inactives show at the top dose activity, negative = inhibition, actives largely listed as inhibitors; 330,000 tested, 0.17% active; AID 485367;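 further: potency means the concentration at half of the fitted maximal effect; 0% = uninhibited 1x PFK enzyme wells and -100% = no-enzyme wells; nearly all actives have a fitted effect of over 60% in size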
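1.25 nM PFK with 0.5 mM F6P and 0.1 mM ATP in 0.1 M TEA pH 8.0, 5 mM MgCl2, incubated 45 min at room temperature; ADP measured by ADP-Glo luminescence; compounds titrated up to 57 uM.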
PI5P4Ka inh: inhibitors of human PI5P4K alpha; max response, %; P48426; PI5P4Kalpha enzyme, ADP-Glo luminescence, 60 min; hits give low values; 330,000 tested, 1.2% active; active means max response of -50% or lower; inconclusive means between -30% and -50%; inactive means -30% or higher; further: value at the top dose of about 77 µM
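Single end-point luminescence (ADP-Glo) quantified ADP from PI5P4Kalpha turnover; ATP 5 microM final, 1 h at RT, 0.1% CHAPS and 0.28 mM EGTA in HEPES pH 7.4.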
FEN1 inh: human FEN1 inhibition; P39748; Recombinant FEN1 flap cleavage, fluorescence, 15 min; Potency, µM (doses to about 114 µM), inactives show top-dose activity change, negative = inhibition, hits mostly inhibitors; 390,000 tested, 0.35% active; further: potency means the concentration at half of the fitted maximal effect; nearly all actives have a fitted effect of over 65% in size
Target sequence (P39748 whole entry, looked up): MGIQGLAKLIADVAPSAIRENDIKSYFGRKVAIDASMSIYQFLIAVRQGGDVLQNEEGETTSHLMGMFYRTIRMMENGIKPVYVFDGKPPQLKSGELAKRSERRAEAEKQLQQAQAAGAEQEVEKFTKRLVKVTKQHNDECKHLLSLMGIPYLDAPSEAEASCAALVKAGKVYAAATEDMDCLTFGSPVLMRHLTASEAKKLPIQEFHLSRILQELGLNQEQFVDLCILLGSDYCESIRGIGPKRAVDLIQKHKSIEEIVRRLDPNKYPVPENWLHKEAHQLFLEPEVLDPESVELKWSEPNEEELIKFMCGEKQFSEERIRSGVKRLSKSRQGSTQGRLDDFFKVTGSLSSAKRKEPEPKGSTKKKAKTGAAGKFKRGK
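Compounds are tested as a concentration series against 10 nM FEN1; after a 15 min room-temperature preincubation, 50 nM substrate starts cleavage, with plate reads at 0 and 15 min. Normalized responses are fitted by a Hill equation.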
ADP-Glo counter: interferes with ADP-Glo detection without enzyme present | shares compounds with PI5P4Ka inh | ADP-Glo detection counter-screen, luciferase luminescence, no enzyme | Potency, µM (doses to about 76.9 µM), inactives show top-dose activity change, negative = inhibition, actives largely listed as inhibitors | 1,100 tested, under 10 active
* = called active by the depositor; i = inactive; ? = inconclusive; nt = not tested or not shown; [ ] = another dose, or the depositor's remark. Compounds with a hit are over-represented: about 1.5% of the library has one in this group of screens. Unless noted, the call rests on the fitted dose curve; in most records, active means well fitted curve in the direction sought with a large enough effect; inconclusive means small, poorly fitted or top-dose-only effect, or another doubt; inactive means no such curve, though single readings can be large; an effect the other way counts as inactive or inconclusive. Unless noted, on the % scale 0 is the no-effect control and ±100 the full control effect.

SMILES	WRN helicase inh	Tb PGK inh	TDP1 inh	Tb PFK inh	PI5P4Ka inh	FEN1 inh	ADP-Glo counter
CCOc1ccc(C(Nc2cccnc2)c2cc(Cl)c3cccnc3c2O)cc1 (centres undefined)	-5%	-3%	-2%	-16%	-68*	?	0%
COc1ccc(C2c3c(n(Cc4ccccc4)cnc3=N)Oc3ccc4ccccc4c32)cc1OC (centres undefined)	nt	nt	5%	nt	nt	nt	nt
COc1ccccc1C(=O)OCc1cc(=O)n2c(C)csc2n1	nt	-6%	6%	nt	nt	2%	nt
COCCNC(=O)C1Cc2c(-c3cccc(NC(C)=O)c3)ccnc2O1 (centres undefined)	-7%	nt	nt	nt	?	nt	nt
CC[C@@]1(c2ccccc2)NC(=O)NC1=O	nt	nt	4%	nt	nt	nt	nt
Cc1ccccc1NC(=O)COC(=O)c1ccccc1OCC(=O)Nc1ccc(Br)cc1	nt	nt	nt	nt	nt	-5%	nt
O=C(CSc1nc(=O)n2cc(Cl)ccc2n1)Nc1ccc2c(c1)OCCO2	?	0%	nt	3%	-54*	-2%	-4%
O=C(COC(=O)c1ccccc1O)NCCCc1ccccc1	-5%	8%	5%	-7%	-6	-1%	nt
Cc1c(CC(=O)O)c(=O)oc2c(C)c3occ(-c4ccc(Br)cc4)c3cc12	-16%[11.6 µM]	?	nt	-1%	-51*	?	-7%
CC[N+]1(CC(=O)c2cccs2)CCCCC1	nt	nt	nt	nt	nt	19%	nt
c1cc2c(cc1C1=NNC(=NC3CC3)SC1)OCCO2	0%	13µM*	5%	?	-51*	14%	?
Cc1cccc(C)c1NC(=O)C(c1ccc(C#N)cc1)n1c(=O)c(-c2ccco2)nc2ccccc21 (centres undefined)	-3%	nt	nt	nt	-53*	nt	-1%
CCOc1ccccc1-n1c(SCC(=O)Nc2ccccc2C(=O)O)nc2ccccc2c1=O	-19%	10%	8%	-1%	-58*	0%	-6%
CCNC(=O)COC(=O)c1cc(-c2ccco2)nc2ccccc12	-21%[11.6 µM]	-23%	?	-21%	-78*	?	3%
Cc1ccc(-c2nc3c(c(=O)[nH]c(=O)n3Cc3ccccc3)n2C)o1	-13%[11.6 µM]	5%	40µM*	0%	-68*	1%	-9%
COc1ccccc1N=c1oc2cc(O)ccc2cc1C(=O)NCC1CCCO1 (centres undefined)	-1%	-2%	4%	-16%	nt	11%	nt
Cc1ccc(NC(=O)CN2C(=O)S/C(=C\c3ccccn3)C2=O)cc1	0%	-5%	0%	-2%	-5	0%	nt
Cc1c(C(=O)OCC(C)C)[nH]c2c1C(=O)CC(c1ccco1)C2 (centres undefined)	-17%[57.1 µM]	0%	3%	-21%	-56*	4%	-13%
CN1CCN(C(c2ccc(Br)cc2)c2cc(Cl)c3cccnc3c2O)CC1 (centres undefined)	-23%	i	10%	-8%	-84*	?	-7%
CCC(C)(C)NC(=O)c1ccc2c(c1)S(=O)(=O)c1ccccc1C2=O	-3%	1%	5%	nt	1	-1%	nt
CCOC(=O)CCCC(=O)N1CCN(/[N+]([O-])=N/Oc2ccc([N+](=O)[O-])cc2[N+](=O)[O-])CC1	nt	nt	nt	nt	nt	5%	nt
COc1cccc(CNS(=O)(=O)c2cc(Br)ccc2Br)c1	1%	0%	nt	nt	3	nt	nt
Cc1ccc(S(=O)(=O)N(C(=O)c2ccco2)c2cc3sc(=O)oc3c3ccccc23)cc1	56µM*	-9%	11%	-19%	-56*	-35%	-1%
C=CCN1c2ccccc2[C@]23C[C@@H](C(=O)OC)N(C(=O)c4ccc(Br)cc4)C2=NC(C(=O)OC)=C(C(=O)OC)[C@H]13	-2%	-2%	16%[12.3 µM]	3%	-3	-16%	nt
Cc1ccccc1C(=O)NC1CCN(CC(=O)Nc2ccc(Br)cc2)CC1	7%	-6%	nt	1%	0	7%	nt
SMILES	WRN helicase inh	Tb PGK inh	TDP1 inh	Tb PFK inh	PI5P4Ka inh	FEN1 inh	ADP-Glo counter
CC1=NN(c2nc(-c3ccc(Cl)cc3)cs2)C(=O)C1	?	-6%	5%	0%	-67*	?	-8%
O=C(COc1ccc(Br)cc1)Nc1ccc(C(=O)Nc2ccccc2C(=O)O)cc1	?	-28%	nt	-8%	-58*	-13%	4%
CCNC(=O)[C@H]1O[C@@H](n2cnc3c(N)nc(NCCc4ccc(CCC(=O)O)cc4)nc32)[C@H](O)[C@H]1O	nt	nt	8%[56.1 µM]	nt	nt	nt	nt
O=C(CN1CCN(c2ccccc2F)CC1)NCc1ccccc1	8%	-6%	2%	-20%	-14	-1%	2%
Nc1nc(N)c2c(ccc3c2ccn3Cc2cccc([N+](=O)[O-])c2)n1	-15%[57.1 µM]	nt	nt	nt	-61*	nt	1%
COC(=O)[C@@H]1C[C@@H]2CC[C@@H](O)C[C@@H]2N1CC1CCCCC1	nt	nt	-3%	nt	nt	nt	nt
COc1cccc(CN2CC(C(=O)NCCn3cccn3)CCC2=O)c1 (centres undefined)	1%	-2%	2%	0%	1	-11%	nt
COC(=O)/C=C/c1ccc2c(c1)OCO2	-4%	7%	0%	-4%	-1	-1%	nt
COc1ccc2nc(-c3ccco3)c(-c3ccco3)nc2c1	45µM*	-16%	nt	-8%	-58*	?	-3%
N#Cc1cc(-c2ccccc2)nn1-c1ccccc1	-6%	3%	nt	?	-80*	-1%	-11%
O=C1CCc2cc(S(=O)(=O)Nc3cccc(C(F)(F)F)c3)ccc2N1	nt	nt	1%	nt	nt	nt	nt
CCCCCCCC/C=C/CCCCCCCC(=O)NCCOP(=O)(O)O	nt	nt	5%	nt	nt	nt	nt
CCOC(=O)Cc1[nH]nc2c1C(c1cccc(OC)c1OC)C(C#N)=C(N)O2 (centres undefined)	1%	-3%	3%	0%	-1	1%	nt
CCc1ccc(O)c(N=Cc2ccccc2O)c1	-3%	i	7%	-1%	nt	-15%	nt
